Results reported in PMC7862700, “An all-to-all approach to the identification of sequence-specific readers for epigenetic DNA modifications on cytosine”.

Assays:
Experiment in all cases: DAPPL (digital affinity profiling via proximity ligation, sequencing); 10 mM Tris-HCl pH 7.5, 50 mM NaCl, 1 mM DTT, 4% glycerol, room temperature, 30 min; GST-TFs on glutathione beads, 16-mer random dsDNA library, 0.1% formaldehyde crosslink after washing; high values mean tight binding
Conditions in all cases: protein: recombinant; tags: N-terminal GST; dsDNA, one strand shown
FLI1 = biological target: T1, FLI1 (Homo sapiens, UniProt Q01543 1-452)
T1 sequence: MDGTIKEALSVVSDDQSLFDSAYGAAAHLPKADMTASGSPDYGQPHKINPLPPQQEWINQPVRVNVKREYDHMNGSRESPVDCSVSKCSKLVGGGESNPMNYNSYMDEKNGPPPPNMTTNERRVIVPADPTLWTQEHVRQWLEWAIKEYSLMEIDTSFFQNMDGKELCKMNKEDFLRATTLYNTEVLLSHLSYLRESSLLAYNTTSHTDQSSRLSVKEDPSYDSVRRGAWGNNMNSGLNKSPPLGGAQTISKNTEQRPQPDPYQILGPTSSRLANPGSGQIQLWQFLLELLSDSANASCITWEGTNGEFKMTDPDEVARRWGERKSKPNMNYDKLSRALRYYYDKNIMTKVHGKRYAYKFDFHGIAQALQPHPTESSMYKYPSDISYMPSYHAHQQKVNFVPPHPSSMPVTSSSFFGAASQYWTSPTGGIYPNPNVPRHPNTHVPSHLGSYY
Method in brief: (§1)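 Human transcription factors carrying a GST fusion were produced in yeast, bound to glutathione beads, tagged with DNA barcodes and pooled together with a tag-only sample. Each pool was held with 200 nmole of a random double-stranded 16-mer DNA library in Tris/NaCl/DTT/glycerol buffer for 30 min at room temperature, then washed, crosslinked in 0.1% formaldehyde, proximity-ligated with BsaI/T4 ligase (1 h, 37 °C), PCR-amplified and sequenced on an Illumina NextSeq500. Binding signal is the read frequency of each hexamer for a given factor divided by its frequency in the tag-only sample.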

ELK1 = biological target: T2, ELK1 (Homo sapiens, UniProt P19419 1-428)
T2 sequence: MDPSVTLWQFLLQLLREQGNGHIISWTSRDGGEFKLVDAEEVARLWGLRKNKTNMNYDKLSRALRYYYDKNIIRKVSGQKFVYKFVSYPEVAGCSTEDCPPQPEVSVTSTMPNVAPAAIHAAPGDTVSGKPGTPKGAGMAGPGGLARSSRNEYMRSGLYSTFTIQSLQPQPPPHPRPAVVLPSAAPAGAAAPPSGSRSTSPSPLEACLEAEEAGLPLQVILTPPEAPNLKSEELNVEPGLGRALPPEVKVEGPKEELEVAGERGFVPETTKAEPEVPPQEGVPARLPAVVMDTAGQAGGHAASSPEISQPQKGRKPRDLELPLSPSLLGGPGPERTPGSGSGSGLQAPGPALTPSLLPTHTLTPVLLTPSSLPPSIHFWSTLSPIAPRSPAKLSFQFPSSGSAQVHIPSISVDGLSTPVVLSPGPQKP
Method in brief: as §1

GABPA = biological target: T3, GABPA (Homo sapiens, UniProt Q06546 1-454)
T3 sequence: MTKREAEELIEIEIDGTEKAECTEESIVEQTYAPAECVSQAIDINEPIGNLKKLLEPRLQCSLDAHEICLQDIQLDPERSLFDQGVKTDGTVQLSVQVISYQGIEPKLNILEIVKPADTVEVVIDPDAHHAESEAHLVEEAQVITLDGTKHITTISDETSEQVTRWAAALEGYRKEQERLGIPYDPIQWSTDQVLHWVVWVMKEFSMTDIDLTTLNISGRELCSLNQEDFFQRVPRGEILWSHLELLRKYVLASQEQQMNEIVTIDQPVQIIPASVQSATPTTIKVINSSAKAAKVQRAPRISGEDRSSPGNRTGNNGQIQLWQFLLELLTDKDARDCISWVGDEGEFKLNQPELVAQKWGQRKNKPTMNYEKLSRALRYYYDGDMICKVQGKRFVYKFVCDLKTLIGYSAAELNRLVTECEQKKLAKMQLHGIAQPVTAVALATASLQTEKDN
Method in brief: as §1

ERG = biological target: T4, ERG (Homo sapiens, UniProt P11308 1-479)
T4 sequence: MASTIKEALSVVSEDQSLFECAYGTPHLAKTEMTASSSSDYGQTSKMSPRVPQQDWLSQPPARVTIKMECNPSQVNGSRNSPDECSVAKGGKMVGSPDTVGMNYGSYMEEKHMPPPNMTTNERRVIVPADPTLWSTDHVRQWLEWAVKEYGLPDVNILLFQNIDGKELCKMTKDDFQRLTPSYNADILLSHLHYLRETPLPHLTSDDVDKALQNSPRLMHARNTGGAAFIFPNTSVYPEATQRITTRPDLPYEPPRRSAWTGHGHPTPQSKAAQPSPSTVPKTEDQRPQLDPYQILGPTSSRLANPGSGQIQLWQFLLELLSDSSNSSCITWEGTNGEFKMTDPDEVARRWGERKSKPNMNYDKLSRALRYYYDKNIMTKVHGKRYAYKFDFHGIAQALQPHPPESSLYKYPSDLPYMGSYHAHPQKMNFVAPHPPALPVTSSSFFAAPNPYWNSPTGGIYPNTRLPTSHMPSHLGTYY
Method in brief: as §1

ELF1 = ELF1 (Homo sapiens, UniProt P32519 1-619)
Method in brief: as §1

EHF = biological target: T5, EHF (Homo sapiens, UniProt Q9NZC4 1-300)
T5 sequence: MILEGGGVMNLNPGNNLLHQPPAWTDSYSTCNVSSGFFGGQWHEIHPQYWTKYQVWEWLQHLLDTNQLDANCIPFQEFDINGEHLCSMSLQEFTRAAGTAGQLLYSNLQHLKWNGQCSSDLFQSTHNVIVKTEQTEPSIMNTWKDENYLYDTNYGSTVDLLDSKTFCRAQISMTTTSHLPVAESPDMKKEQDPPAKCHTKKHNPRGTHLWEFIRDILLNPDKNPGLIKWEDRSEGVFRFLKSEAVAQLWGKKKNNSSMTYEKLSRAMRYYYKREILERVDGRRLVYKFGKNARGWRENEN
Method in brief: as §1

SPI1 = SPI1 (Homo sapiens, UniProt P17947 1-270)
Method in brief: as §1

SPIB = SPIB (Homo sapiens, UniProt Q01892 1-262)
Method in brief: as §1

ELK3 = biological target: T6, ELK3 (Homo sapiens, UniProt P41970 1-407)
T6 sequence: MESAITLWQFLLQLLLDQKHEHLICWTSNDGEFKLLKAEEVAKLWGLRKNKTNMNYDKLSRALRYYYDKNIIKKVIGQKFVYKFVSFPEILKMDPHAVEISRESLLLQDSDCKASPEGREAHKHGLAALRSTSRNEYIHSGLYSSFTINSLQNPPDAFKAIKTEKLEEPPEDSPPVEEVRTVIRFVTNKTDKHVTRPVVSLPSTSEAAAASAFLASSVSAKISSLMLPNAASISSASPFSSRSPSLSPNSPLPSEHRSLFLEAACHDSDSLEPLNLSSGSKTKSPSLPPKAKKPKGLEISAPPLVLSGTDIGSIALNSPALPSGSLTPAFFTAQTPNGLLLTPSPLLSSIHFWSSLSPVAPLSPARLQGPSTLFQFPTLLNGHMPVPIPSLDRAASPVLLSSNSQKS
Method in brief: as §1

Chain of SPIB (Q01892 whole entry): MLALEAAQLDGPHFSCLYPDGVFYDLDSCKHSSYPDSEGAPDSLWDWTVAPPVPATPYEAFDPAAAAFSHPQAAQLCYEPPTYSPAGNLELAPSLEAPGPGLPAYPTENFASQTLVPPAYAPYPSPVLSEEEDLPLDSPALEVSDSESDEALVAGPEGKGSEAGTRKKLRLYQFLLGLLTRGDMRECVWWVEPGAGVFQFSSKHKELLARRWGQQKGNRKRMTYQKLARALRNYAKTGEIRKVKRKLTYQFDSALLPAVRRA
Chain of ELF1 (P32519 whole entry): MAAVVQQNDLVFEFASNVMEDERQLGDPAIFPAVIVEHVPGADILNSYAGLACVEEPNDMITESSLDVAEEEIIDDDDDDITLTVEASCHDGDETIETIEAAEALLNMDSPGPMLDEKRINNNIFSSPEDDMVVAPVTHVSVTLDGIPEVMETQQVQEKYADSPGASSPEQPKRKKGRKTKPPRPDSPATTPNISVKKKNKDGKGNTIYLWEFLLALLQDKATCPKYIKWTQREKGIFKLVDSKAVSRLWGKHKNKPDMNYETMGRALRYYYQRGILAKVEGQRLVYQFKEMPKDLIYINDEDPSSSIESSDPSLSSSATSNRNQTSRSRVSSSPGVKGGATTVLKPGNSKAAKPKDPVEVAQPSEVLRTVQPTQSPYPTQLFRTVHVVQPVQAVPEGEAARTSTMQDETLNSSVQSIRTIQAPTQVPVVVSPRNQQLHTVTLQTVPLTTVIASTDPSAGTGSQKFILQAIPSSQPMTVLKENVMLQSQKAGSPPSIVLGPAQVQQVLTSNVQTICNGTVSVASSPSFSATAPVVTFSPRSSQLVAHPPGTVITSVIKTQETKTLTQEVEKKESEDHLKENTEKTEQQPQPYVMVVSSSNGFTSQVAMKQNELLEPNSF

Sequence	binding signal (FLI1)	binding signal (ELK1)	binding signal (GABPA)	binding signal (ERG)	binding signal (ELF1)	binding signal (EHF)	binding signal (SPI1)	binding signal (SPIB)	binding signal (ELK3)
CGCTTT	1.31 fold enrichment (6-mer frequency, TF over GST control)	1.1 fold enrichment (6-mer frequency, TF over GST control)	1.32 fold enrichment (6-mer frequency, TF over GST control)	1.15 fold enrichment (6-mer frequency, TF over GST control)	1.18 fold enrichment (6-mer frequency, TF over GST control)	1.19 fold enrichment (6-mer frequency, TF over GST control)	1.59 fold enrichment (6-mer frequency, TF over GST control)	1.4 fold enrichment (6-mer frequency, TF over GST control)	1.31 fold enrichment (6-mer frequency, TF over GST control)
TCTTGG	1.44 fold enrichment (6-mer frequency, TF over GST control)	1.35 fold enrichment (6-mer frequency, TF over GST control)	1.52 fold enrichment (6-mer frequency, TF over GST control)	1.38 fold enrichment (6-mer frequency, TF over GST control)	1.28 fold enrichment (6-mer frequency, TF over GST control)	1.48 fold enrichment (6-mer frequency, TF over GST control)	1.35 fold enrichment (6-mer frequency, TF over GST control)	1.4 fold enrichment (6-mer frequency, TF over GST control)	1.4 fold enrichment (6-mer frequency, TF over GST control)
GTATTT	1.47 fold enrichment (6-mer frequency, TF over GST control)	1.61 fold enrichment (6-mer frequency, TF over GST control)	1.48 fold enrichment (6-mer frequency, TF over GST control)	1.67 fold enrichment (6-mer frequency, TF over GST control)	1.53 fold enrichment (6-mer frequency, TF over GST control)	1.6 fold enrichment (6-mer frequency, TF over GST control)	1.55 fold enrichment (6-mer frequency, TF over GST control)	1.61 fold enrichment (6-mer frequency, TF over GST control)	1.75 fold enrichment (6-mer frequency, TF over GST control)
TCTTAG	1.22 fold enrichment (6-mer frequency, TF over GST control)	1.21 fold enrichment (6-mer frequency, TF over GST control)	1.22 fold enrichment (6-mer frequency, TF over GST control)	1.15 fold enrichment (6-mer frequency, TF over GST control)	1.25 fold enrichment (6-mer frequency, TF over GST control)	1.21 fold enrichment (6-mer frequency, TF over GST control)	1.13 fold enrichment (6-mer frequency, TF over GST control)	1.09 fold enrichment (6-mer frequency, TF over GST control)	1.11 fold enrichment (6-mer frequency, TF over GST control)
TACGAC	1.33 fold enrichment (6-mer frequency, TF over GST control)	1.2 fold enrichment (6-mer frequency, TF over GST control)	1.29 fold enrichment (6-mer frequency, TF over GST control)	1.26 fold enrichment (6-mer frequency, TF over GST control)	1.27 fold enrichment (6-mer frequency, TF over GST control)	1.23 fold enrichment (6-mer frequency, TF over GST control)	1.25 fold enrichment (6-mer frequency, TF over GST control)	1.22 fold enrichment (6-mer frequency, TF over GST control)	1.36 fold enrichment (6-mer frequency, TF over GST control)
TACTGT	1.15 fold enrichment (6-mer frequency, TF over GST control)	1.21 fold enrichment (6-mer frequency, TF over GST control)	1.13 fold enrichment (6-mer frequency, TF over GST control)	1.12 fold enrichment (6-mer frequency, TF over GST control)	1.12 fold enrichment (6-mer frequency, TF over GST control)	1.19 fold enrichment (6-mer frequency, TF over GST control)	1.11 fold enrichment (6-mer frequency, TF over GST control)	1.12 fold enrichment (6-mer frequency, TF over GST control)	1.11 fold enrichment (6-mer frequency, TF over GST control)
ATAGTA	1.12 fold enrichment (6-mer frequency, TF over GST control)	1.18 fold enrichment (6-mer frequency, TF over GST control)	1.19 fold enrichment (6-mer frequency, TF over GST control)	1.15 fold enrichment (6-mer frequency, TF over GST control)	1.19 fold enrichment (6-mer frequency, TF over GST control)	1.22 fold enrichment (6-mer frequency, TF over GST control)	1.06 fold enrichment (6-mer frequency, TF over GST control)	1.13 fold enrichment (6-mer frequency, TF over GST control)	1.12 fold enrichment (6-mer frequency, TF over GST control)
